From PubChem BioAssay
ALOX15B inhib: blocks human 15-lipoxygenase 2 activity; purified 15hLO-2, xylenol orange hydroperoxide absorbance; O15296; 110,000 tested, 0.56% active; Potency, µM (doses to about 57.1 µM), for inactives: top-dose activity change, negative = inhibition, most hits filed as inhibitors; AID 881; also: potency is read from the fitted curve at half-maximal effect; nearly all actives have a fitted effect of over 60% in size
Target sequence (O15296 whole entry, looked up): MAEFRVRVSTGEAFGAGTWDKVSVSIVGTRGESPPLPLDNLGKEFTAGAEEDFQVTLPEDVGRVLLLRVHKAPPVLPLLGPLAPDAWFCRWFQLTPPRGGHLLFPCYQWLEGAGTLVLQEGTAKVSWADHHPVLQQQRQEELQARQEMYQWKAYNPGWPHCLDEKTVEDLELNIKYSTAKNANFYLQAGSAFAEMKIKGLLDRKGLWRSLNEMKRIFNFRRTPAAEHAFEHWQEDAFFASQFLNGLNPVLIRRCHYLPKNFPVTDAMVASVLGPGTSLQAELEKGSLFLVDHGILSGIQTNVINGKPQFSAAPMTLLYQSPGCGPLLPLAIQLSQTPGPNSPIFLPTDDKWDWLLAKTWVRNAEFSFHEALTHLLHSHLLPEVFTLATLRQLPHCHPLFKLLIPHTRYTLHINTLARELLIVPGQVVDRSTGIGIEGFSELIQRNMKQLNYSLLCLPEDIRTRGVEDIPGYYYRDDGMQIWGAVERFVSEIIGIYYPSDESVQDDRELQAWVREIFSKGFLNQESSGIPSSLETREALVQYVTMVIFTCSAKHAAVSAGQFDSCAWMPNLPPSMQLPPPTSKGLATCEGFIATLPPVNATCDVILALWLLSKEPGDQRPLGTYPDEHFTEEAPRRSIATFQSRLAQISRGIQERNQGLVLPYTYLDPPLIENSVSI
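Enzyme 50 nM, AA 45 uM, 25 mM Hepes pH 7.5 + 0.01% Triton X-100; cpd preinc 15 min RT, rxn 90 min RT; stop/detect with 200 uM XO + 300 uM Fe(II) in 50 mM H2SO4, 30 min; A573/A405.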
ALOX12 inhib: blocks human 12-lipoxygenase activity; P18054; purified 12-hLO, xylenol orange hydroperoxide absorbance; Potency, µM (doses to about 57.1 µM), inactives show at the top dose activity change, negative = inhibition, usual class: inhibitors; 150,000 tested, 0.12% active; AID 1452; also: potency is read from the fitted curve at half-maximal effect; nearly all actives have a fitted effect of over 55% in size
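Lipoxygenase turnover measured by absorbance at 573 and 405 nm after Fe-XO development. Human 12hLO 150 nM, arachidonate 40 uM, pH 7.0 Hepes buffer with detergent; 15 min compound preincubation, 30 min reaction.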
PNC assembly inh: perinucleolar compartment assembly inhibition; PC3M PTB-GFP, PNC prevalence imaging, 16 h; stronger effect = lower value; activity change (PNC), negative = inhibition, % at 10 µM; 140,000 tested, 3.1% active; AID 2417;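 active = readout at or below -70, meaning at least 70% loss of cells showing the perinucleolar compartment, a nuclear body marking cancer cells; inconclusive = readout between -30 and a set limit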;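 also: plate controls were DMSO wells for no effect and camptothecin positive control wells for full effect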
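Read-out is percentage of cells bearing a perinucleolar compartment, from automated 20x imaging of fixed, Hoechst-stained PC3M PTB-GFP cells. Cells were seeded 4 h, then exposed 16 h to compound (23 nl of library stock) in duplicate plates.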
The depositor's hits bear a star; ? = inconclusive; · = not tested or not shown; [ ] = another dose, or the depositor's remark. Only some compounds are listed: those with a hit (about 3.1% of all), similar ones and a draw of the others. Unless noted, calls follow the shape of the dose curve; as a rule, active = well fitted curve in the direction sought with a large enough effect; inconclusive = small, poorly fitted or top-dose-only effect, or another doubt; inactive = no such curve, though single readings can be large; an effect the other way counts as inactive or inconclusive. Unless noted, % is scaled to controls: 0 for no effect and ±100 for the full control effect.

SMILES | ALOX15B inhib | ALOX12 inhib | PNC assembly inh
O=C(CCSc1ccc(Cl)cc1)NC1CCCCC1 | -3% | 6% | -109*
COC(=O)C1=C(C(=O)OC)[C@@H]2N(Cc3ccccc3)c3ccccc3[C@@]23C[C@@H](C(=O)OC)N(S(=O)(=O)c2ccc([N+](=O)[O-])cc2)C3=N1 | · | 3%[11.4 µM] | ·
CC(C)C(=O)NCCc1c[nH]c2ccccc12 | · | 2% | -124*
CCO[Si](CCCN)(OCC)OCC | 3% | 3% | ·
O=C(c1cccc(F)c1)N1CCC[C@@]2(CCN(C(c3ccccc3)c3ccccc3)C2)C1 | 18% | -17% | ·
O=C1/C(=C/c2ccc(C(=O)O)cc2)CCC/C1=C\c1ccc(C(=O)O)cc1 | · | -4% | -93*
COP(=O)(OC)OC(c1ccc(Cl)cc1)P(=O)(OC)OC (centres undefined) | 19% | -1% | ·
S=C(NCCC(c1ccccc1)c1ccccc1)Nc1ccc(Cl)cc1 | 25µM* | ? | -18
CC(=O)c1ccc(NC(=O)CSc2nnc(NC(=O)CN3CCOCC3)s2)cc1 | 4% | -9% | 3
CN(C)c1ccc(C(=O)OCC(=O)c2cccs2)cc1 | · | -3% | -113*
Cc1nc(NCc2ccccc2)c2nc(-c3ccccc3)n(CCCN(C)C)c2n1 | 7% | 1% | ·
COCCNCCCOc1ccc(C(C)(C)c2ccccc2)cc1 | · | -5% | 23
CCOC(=O)c1c(NC(=O)CN(C)C)sc(C(=O)N(CC)CC)c1C | -3% | -1% | -22
O=C(NNC(=O)c1ccncc1)c1ccncc1 | 2%[11.4 µM] | 1%[11.4 µM] | 7
COc1ccc(-c2cnn(-c3ccccc3)c2N)cc1OC | -4% | -2% | ?
Cc1csc(NC(=O)c2nc3nc(C)cc(C)n3n2)n1 | 2% | -1% | -95*
COc1cc2c(cc1OC)C1(CCCC1)C(N)=C2C#N | · | ? | -100*
COc1ccc(CSCCN)cc1Cl | 21%[2.29 µM] | -1% | -96*
CCOC(=O)c1c(NC(=O)COC(=O)c2c(C)noc2C)sc2c1CCC2 | · | 0% | 92
Cc1cc(C)c2c(=O)n(CC(=O)N3CCC(Cc4ccccc4)CC3)sc2n1 | · | -16% | 55
Cc1cc(C)n2nc(C(=O)Nc3nccs3)nc2n1 | 6% | -1% | 13
CN1C[C@@H](C(=O)N[C@]2(C)O[C@]3(O)[C@H]4CCCN4C(=O)[C@H](Cc4ccccc4)N3C2=O)C[C@H]2c3cccc4[nH]cc(c34)C[C@@H]21 | 15% | -1% | ·
N#Cc1cccc(NC(=O)N2CCCC3(CCN(C(=O)c4csnn4)CC3)C2)c1 | 2% | 1% | ·
NC(=O)Cn1cnc(-c2ccccc2)c1 | 8% | -2% | -7
CCOc1ccccc1C(=O)NN1C(=O)CCC1=O | · | 2% | -114*
SMILES | ALOX15B inhib | ALOX12 inhib | PNC assembly inh
CCOC(=O)c1c(NC(=O)c2ccco2)sc2c1CCCC2 | -7% | -8% | -25
O=C(CSc1nnnn1-c1ccccc1)N1CCc2ccccc2C1 | -6% | -6% | -25
COc1ccc(Oc2ccc(/C=C/C(=O)c3ccc(O)cc3)cc2[N+](=O)[O-])cc1 | · | 3% | -113*
CCOc1ccc(C(=O)Nc2c(C(N)=O)oc3ccccc23)cc1 | · | -9% | -119*
COc1ccc(OCC(O)CN2CCN(c3ncccn3)CC2)cc1 (centres undefined) | · | 5% | -122*
CS(=O)(=O)N(CC(=O)NCc1ccncc1)c1cc(Cl)cc(Cl)c1 | -2% | 0% | ?
O=C(/C=C\c1ccco1)Nc1cc([N+](=O)[O-])ccc1F | · | -3% | -134*
CC1CCN(c2ccc(/C=N/n3nnnc3N)cc2[N+](=O)[O-])CC1 | -6% | -1% | ?
CCOC(=O)c1cnc(SCc2nc(N)nc(Nc3ccc(C)cc3)n2)nc1N | 4% | -15% | -81*
COC(=O)Nc1ccc(S(=O)(=O)Nc2ccc(C)cc2)cc1 | 5% | -4% | 2
Cc1sc(/N=C/c2c(O)ccc3ccccc23)c(C#N)c1C | 6% | 0% | 34
O=C(c1cnccn1)N1CCC2(CCCN(c3cccc(-c4ccccc4)c3)C2)CC1 | 12% | -23% | ·
Cc1ccc(OCc2nnc(SCC(=O)Nc3cccc4ccccc34)n2-c2ccccc2)cc1 | · | -10% | -119*
O=C(O)C(Cc1ccccc1)N1C(=O)/C(=C/c2ccccc2)SC1=S (centres undefined) | · | -1% | 20
CCCc1cc(=O)[nH]c(SCC(=O)N(C)CC(=O)Nc2ccc(C)cc2)n1 | 7% | 0% | -115*
CC(=O)SC[C@@H](Cc1ccccc1)C(=O)NCC(=O)OCc1ccccc1 | 3%[25.6 µM] | -2%[25.6 µM] | ·
CCC(=O)N1N=C(c2cccc(NS(C)(=O)=O)c2)CC1c1cccs1 (centres undefined) | · | -4% | 47
O=C(/C=C/c1ccc(Br)cc1)c1ccc(NC2=NCCCS2)cc1 | · | -23% | -93*
O=c1c2ccccc2c2ccccc2c(=O)n1Cc1ccco1 | -7% | -3% | 0
NC(=O)c1nnn(Cc2cc(Cl)c(C(=O)c3ccc(Cl)cc3)c(Cl)c2)c1N | 10%[11.4 µM] | -8%[11.4 µM] | ·
Oc1c(Cl)cc(C(c2cc(Cl)c(O)c(Cl)c2)C(c2cc(Cl)c(O)c(Cl)c2)c2cc(Cl)c(O)c(Cl)c2)cc1Cl | 4µM* | -29%[11.4 µM] | ·
COCCNc1nc(-c2cccc(OC)c2)nc2ccccc12 | 10% | -6% | ·
CC(C)[C@H](Nc1ccc(S(=O)(=O)N2CCOCC2)cc1[N+](=O)[O-])C(=O)OCC(N)=O | · | -3% | 3
COc1ccc2c(c1OC)C(=O)OC2Nc1nc(-c2ccc(-c3ccccc3)cc2)cs1 (centres undefined) | · | -2% | -123*
COc1ccc(S(=O)(=O)Nc2cc(C)c(O)c(S(=O)(=O)c3ccccc3)c2)cc1 | -8% | -5% | -102*
SMILES | ALOX15B inhib | ALOX12 inhib | PNC assembly inh
CCOC(=O)c1cc(NC(=O)Nc2ccc(OC)c(OC)c2)c(C)nc1C | -1% | 1% | -102*
CCOC(=O)C1=C(N)Oc2ccc(Br)cc2[C@@H]1[C@@H](C#N)C(=O)OCC | 5% | -6% | ·
Cc1cccc2cc(C#N)c(SCC(=O)N3CC(=O)Nc4ccccc43)nc12 | -15% | -1% | -85*
CC(=O)OC/C=C(C)/C=C/C=C(C)/C=C/C1=C(C)CCCC1(C)C | 10%[0.0915 µM] | 0%[0.00818 µM] | ·
CSc1ccc(NC(=O)[C@H]2CCCC[C@@H]2C(=O)O)cc1 | -4%[11.4 µM] | 3%[11.4 µM] | ·
CC(=O)N1CCC2(CC1)CN(Cc1ccccc1)C2 | 0% | -3% | ·
COc1cccc(C(=O)N2CCN(C(=O)c3cccc4ccccc34)CC2)c1OC | 0% | -3% | 9
Oc1c(Cl)cc(Cl)c(Cl)c1Cl | -6% | 0% | ·
O=C(Nc1cccc(F)c1)N1CC[C@@]2(CCCN(C(=O)c3cnccn3)C2)C1 | -1% | 2% | ·
COC(=O)C1=C(C(=O)OC)[C@@H]2N(C)c3ccccc3[C@@]23C[C@@H](C(=O)OC)N(S(=O)(=O)c2ccc([N+](=O)[O-])cc2)C3=N1 | · | -2%[11.4 µM] | ·
CCOC(=O)CSC1=C(C#N)C(c2ccccc2OCC)C(C#N)C(=O)N1 (centres undefined) | -1% | -23% | 1
O=C(/C=C/c1cccc([N+](=O)[O-])c1)Nn1c(-c2ccccc2F)nc2ccccc2c1=O | · | -10% | -118*
CCOC(=O)c1cc2c(nc1N)CC(C)(C)OC2 | · | 2% | 4
